# Test results: PMC7819943, “Rice protein-binding microarrays: a tool to detect cis-acting elements near promoter regions in rice”
# Over roughly 35,000 sequences, “fluorescence intensity (a.u.)” has its median near 10,000; the highest 2% begin near 52,000. What follows is part of a selection rich in the highest values, with near analogues and random picks from the rest.
# Target: T1, OsWOX13 (Oryza sativa, UniProt Q5QMM3 1-267)
# T1 sequence: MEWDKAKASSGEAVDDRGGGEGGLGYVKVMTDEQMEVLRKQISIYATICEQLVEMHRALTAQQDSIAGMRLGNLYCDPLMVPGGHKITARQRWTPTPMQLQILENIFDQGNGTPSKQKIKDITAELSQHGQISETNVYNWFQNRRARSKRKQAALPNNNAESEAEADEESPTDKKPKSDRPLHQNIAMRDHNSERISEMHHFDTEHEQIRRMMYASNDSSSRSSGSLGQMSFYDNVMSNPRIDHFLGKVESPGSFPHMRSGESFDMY
# Test: protein-binding microarray (RPBM); PBS, 2% BSA, 51.3 ng/ul salmon testes DNA, 50 uM zinc acetate, 200 nM TF, 25 C, 1 h; high values mean tight binding
# Conditions: protein: recombinant; tags: N-terminal polyhistidine and DsRed monomer fusion (pET32a); label: CyDye5-dUTP incorporated in the synthesized complementary strand; 3' TTTTT single-stranded linker to array surface; dsDNA, one strand shown
# How it was run: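 A custom Agilent array was converted to double-stranded form by primer extension with Cy5-dUTP and blocked with 2% BSA. Protein at 200 nM in PBS with 2% BSA, salmon testes DNA and 50 µM zinc acetate was applied for 1 h at 25 °C, followed by washing. The proteins were polyhistidine–DsRed N-terminal fusions of transcription factors, expressed in E. coli BL21-CodonPlus and Ni–NTA-purified. The binding signal is per-feature fluorescence intensity (arbitrary units) from an Axon 4000B scanner.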
row,Sequence,binding signal
1,TTTGACCTTTGTTCTGATTGCTACAACGAGGGAAAGTTTACGGAGTCACCTAGTGCAG,4690 fluorescence intensity (a.u.)
2,ACATATGTGATTAGTATCAGTTCATCAGTAGTCTTCCAATCGGAGTCACCTAGTGCAG,18500 fluorescence intensity (a.u.)
3,AATTGAGACTTCGGTAAAACTTAAGGGACTAAATTAACTACGGAGTCACCTAGTGCAG,52700 fluorescence intensity (a.u.)
4,AATGAATGACTGTCACAGTTCGATGATGTGACTATATATGCGGAGTCACCTAGTGCAG,16600 fluorescence intensity (a.u.)
5,TGCTAATTGGGGATTTTCACATTCATGCTGTGTTAGCAGGCGGAGTCACCTAGTGCAG,54700 fluorescence intensity (a.u.)
6,AGCCTAATTAATTCGTCATTAGCATATGTGGGTTATTATACGGAGTCACCTAGTGCAG,27800 fluorescence intensity (a.u.)
7,AAGACGGTAATAGACTGTGCGAGTTGAACATGCAACTCTACGGAGTCACCTAGTGCAG,7360 fluorescence intensity (a.u.)
8,ATGATTGATTTGGGTAACATACCAAACACCAAACAGTTCACGGAGTCACCTAGTGCAG,56600 fluorescence intensity (a.u.)
9,CATGACATACAATTTATCAGATCCAATTTTAGGATTATTCCGGAGTCACCTAGTGCAG,10900 fluorescence intensity (a.u.)
10,TGGATTAATTTCTCCTCTTCTCTTCCTCCCGTTTATAATACGGAGTCACCTAGTGCAG,6370 fluorescence intensity (a.u.)
11,AATACAATTAATTACAGTTAATTAAATGATAGAAAGAGTTCGGAGTCACCTAGTGCAG,55400 fluorescence intensity (a.u.)
12,TTGATAGATTGATCGTTAGTGCTTTTGTCCAATTTGTTCACGGAGTCACCTAGTGCAG,64200 fluorescence intensity (a.u.)
13,ATTACTATGATTACTATAATGTACCCTCAAAGCGTGTAGACGGAGTCACCTAGTGCAG,7510 fluorescence intensity (a.u.)
14,TTAAATGATAGAAATACAATTATTACGGAATAGAATGTAGCGGAGTCACCTAGTGCAG,29100 fluorescence intensity (a.u.)
15,GTTAATTTTGTCGAGTTAATTGGATCTTTGCTTTGATGGGCGGAGTCACCTAGTGCAG,57600 fluorescence intensity (a.u.)
16,ATAAATTAGCACCCACCTCTGCCTTCCTACCTTCCCCTCCCGGAGTCACCTAGTGCAG,24900 fluorescence intensity (a.u.)
17,TAAAACTTAATTAATTATACGTTAATATTACCTCGTTTTGCGGAGTCACCTAGTGCAG,53900 fluorescence intensity (a.u.)
18,GATCATTTCAGTGATTAATTTAATTGGAAAAGTAATTCAACGGAGTCACCTAGTGCAG,6700 fluorescence intensity (a.u.)
19,CAAAATTATCTAATTGATGACTATTTCTAAATACACATCACGGAGTCACCTAGTGCAG,41800 fluorescence intensity (a.u.)
20,ATTAATCCACAATTATCAAAAGTTTACTGTAGCATCACATCGGAGTCACCTAGTGCAG,5730 fluorescence intensity (a.u.)

row,Sequence,binding signal
1,ATGTTCTTTCTTGATTAGACCATCTGATGCTTTGCGCAGTCGGAGTCACCTAGTGCAG,4480 fluorescence intensity (a.u.)
2,ATTATATATTTAATAAAATTAATTTGGTGTTGTATATTTACGGAGTCACCTAGTGCAG,8780 fluorescence intensity (a.u.)
3,ATTAAGTCTAATTAATCTGTTATTAGCAAATGTTTACTGTCGGAGTCACCTAGTGCAG,11100 fluorescence intensity (a.u.)
4,AAGATTTAATTGTTACGAACACAACGGCGTAATCGGATCGCGGAGTCACCTAGTGCAG,36000 fluorescence intensity (a.u.)
5,TAATAATTGATTAAACAGAGCAAATTTTAGCTTGCAGATACGGAGTCACCTAGTGCAG,48500 fluorescence intensity (a.u.)
6,GTAATTGGGAGGGAATTTCTCCTTTACTTCGCCTAAACAACGGAGTCACCTAGTGCAG,14100 fluorescence intensity (a.u.)
7,ATTCCAATTGATTTTAGTTAGTTTTCATACATAGTTAACACGGAGTCACCTAGTGCAG,10900 fluorescence intensity (a.u.)
8,TTAAATTTATACCCCACTTATATCTCACTTACACATCACTCGGAGTCACCTAGTGCAG,7930 fluorescence intensity (a.u.)
9,AGTGATTATAATATTGTTCACAAATTTACAAACCTCTCATCGGAGTCACCTAGTGCAG,36700 fluorescence intensity (a.u.)
10,TTGATTGGATAATTTTGTGGTTTGGGAAGAAATGGTGATGCGGAGTCACCTAGTGCAG,64000 fluorescence intensity (a.u.)
11,TTTTATATTTTAATTAATTACATAATGTAAATATTTCTCACGGAGTCACCTAGTGCAG,17100 fluorescence intensity (a.u.)
12,TTAATTATTGTGAGTAATAGATTAACGACACACGTGTTGACGGAGTCACCTAGTGCAG,23300 fluorescence intensity (a.u.)
13,GTAGTTCTTGATGTATTTCAATTAGAACCTTAATTTTCCACGGAGTCACCTAGTGCAG,3390 fluorescence intensity (a.u.)
14,ACTATATAATTAAAATAGATTTCACCCGTTGCAACGCACGCGGAGTCACCTAGTGCAG,13300 fluorescence intensity (a.u.)
15,ATCTAAGCTCATCTCAACCAATCACAACCATCGTTGATTTCGGAGTCACCTAGTGCAG,3410 fluorescence intensity (a.u.)
16,CTGATTAAGATCACTAATTGATCTGTCCACATTGCATCCTCGGAGTCACCTAGTGCAG,54800 fluorescence intensity (a.u.)
17,TACATCACTAATCACGTTGCTTCGATGACACCTCCTTCTTCGGAGTCACCTAGTGCAG,7440 fluorescence intensity (a.u.)
18,AGGACTAATAGATTTCCAAGATGATCGGGACTGACCGATCCGGAGTCACCTAGTGCAG,10600 fluorescence intensity (a.u.)
19,TCTAGAGAATTAGCCCTGATTATAATGTGAGACTTTGCATCGGAGTCACCTAGTGCAG,4870 fluorescence intensity (a.u.)
20,ACAGTTCCTTTGTGCCAATCATTGAACCCGGGAATGCTGGCGGAGTCACCTAGTGCAG,4780 fluorescence intensity (a.u.)

row,Sequence,binding signal
1,AAGATTGAAGGCAACCAAACCAACAAGGATGGATGCTTCTCGGAGTCACCTAGTGCAG,16500 fluorescence intensity (a.u.)
2,GGCTTGATTTATTGATTTGTTCTTTAGTACTCCAGTTCAACGGAGTCACCTAGTGCAG,25700 fluorescence intensity (a.u.)
3,GGACAGATTAACTATCACTTAATTTCAGGTTTCCATGTATCGGAGTCACCTAGTGCAG,22700 fluorescence intensity (a.u.)
4,CTCGTTAGATTTTGATCAATGATTAGTCCAAATTATACATCGGAGTCACCTAGTGCAG,15200 fluorescence intensity (a.u.)
5,ATGAAAGATTGATATGTTGACATGTTCACAGATGAACTTACGGAGTCACCTAGTGCAG,17200 fluorescence intensity (a.u.)
6,AATTCTAATTGGGGAGCATTTAAAGGCTGGGTTTTAGTGGCGGAGTCACCTAGTGCAG,20100 fluorescence intensity (a.u.)
7,TGTAATAGTGGGTTAATTAATTAGCTTGCCAGCTTCAGGGCGGAGTCACCTAGTGCAG,21900 fluorescence intensity (a.u.)
8,AGATAATTCTTACTAGATGATTATTGTATATGCTGCTATCCGGAGTCACCTAGTGCAG,9000 fluorescence intensity (a.u.)
9,TTAAAATTTATATGTTAAATTATAGTGGTTTAAAATTTCACGGAGTCACCTAGTGCAG,8530 fluorescence intensity (a.u.)
10,ACCCTTGATTTACTTGATAATTTGTTATATGTCCCCATCCCGGAGTCACCTAGTGCAG,49800 fluorescence intensity (a.u.)
11,GTGCTTTAATCAGTAATTTTGCAATTGCTTTTGAATTTCACGGAGTCACCTAGTGCAG,5640 fluorescence intensity (a.u.)
12,TCCATAATTAGCAGCTGATTACTGTAGTATTACTGTAGCACGGAGTCACCTAGTGCAG,60800 fluorescence intensity (a.u.)
13,GTGCTCTTTAATTATCACTTTGTGCGCACTTTTCTTTGATCGGAGTCACCTAGTGCAG,6410 fluorescence intensity (a.u.)
14,TGGTCAGATAGCTAGATTGATATCCCTCTCTCTCTCTCACCGGAGTCACCTAGTGCAG,13900 fluorescence intensity (a.u.)
15,TGTTGTGATTGGTTGAGAAATGTGGGTATGTGAGAAAATACGGAGTCACCTAGTGCAG,15200 fluorescence intensity (a.u.)
16,AATTCTAATATATTTGATTGTTTCAAAATAAAGTCTTTGCCGGAGTCACCTAGTGCAG,14700 fluorescence intensity (a.u.)
17,GAGATAGAGATAATAGAAAGATTAAACAAGATTCGATAGACGGAGTCACCTAGTGCAG,3590 fluorescence intensity (a.u.)
18,CTCCACTAATTACTCCACCCAACCATTGGATTCAATGGGCCGGAGTCACCTAGTGCAG,21700 fluorescence intensity (a.u.)
